HT1080NT lethal = kills 2HG-producing HT-1080-NT fibrosarcoma cells. HT-1080-NT fibrosarcoma viability, CellTiter-Glo ATP luminescence, 48 h. Potency, µM (doses to about 46.1 µM), inactives show at the top dose activity, negative = less viability, hits mostly cytotoxic. hit rate 1.6% among 360,000. AID 686970;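 note: NT is the 2HG producing partner of a matched IDH1 knockdown line; potency is the fitted concentration of half-maximal effect; 0% = DMSO-treated cells and -100% = media-only wells without cells; nearly all actives have a fitted effect of over 55% in size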
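A 48-hour cytotoxicity screen used HT-1080-NT cells plated 2 hours before compound delivery. ATP-based CellTiter-Glo luminescence measured viability, normalized to DMSO and no-cell controls.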
TDP1 cell CPT = growth inhibition of DT40 Tdp1-/-;hTDP1 cells with camptothecin (screen for TDP1 inhibitors); chicken DT40 Tdp1-/-;hTDP1 cells + 20 nM CPT, ATP luminescence, 48 h; hit rate 12% among 420,000; Potency, µM (series often up to 46.2 µM), for inactives: at the top dose activity change, negative = growth inhibition, actives largely listed as inhibitors; note: potency is the fitted concentration of half-maximal effect; nearly all actives have a fitted effect of over 55% in size
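Chicken DT40 Tdp1-/- cells complemented with human TDP1, 400 cells/well, exposed to compounds plus 20 nM camptothecin for at least 48 h at 37 C; viability read as ATP content by CellTiter-Glo luminescence.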
DT40 TDP1 no CPT = qHTS for Inhibitors of human tyrosyl-DNA phosphodiesterase 1 (TDP1): qHTS in cells in absence of CPT. DT40 Tdp1-/- hTDP1 cells, no CPT, ATP luminescence, 48 h. Potency, µM (highest dose often 46.2 µM), inactives show top-dose activity change, negative = growth inhibition, actives largely listed as inhibitors. hit rate 15% among 420,000. AID 686978, 2013; note: potency is the fitted concentration of half-maximal effect; nearly all actives have a fitted effect of over 55% in size
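Readout: luminescence from CellTiter-Glo after 30 min in the dark at RT. Cells: DT40 Tdp1-/- with stable hTDP1, 400/well. Exposure: compounds alone, ≥48 hr, 37 °C.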
ELG1 repair inh = ELG1-dependent DNA repair inhibition; HEK293T ELG1-luciferase reporter, luminescence, 16 h; DNA damage induced by 5-fluorouridine; hit rate 2.3% among 330,000; Potency, µM (doses to about 46.1 µM), for inactives: top-dose activity change, negative = inhibition, actives largely listed as inhibitors; note: potency is the fitted concentration of half-maximal effect; nearly all actives have a fitted effect of over 55% in size
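Cells (2,000 per well) received 5-fluorouridine plus test compound or DMSO and were incubated 16 hr at 37 °C, 5% CO2. Luciferase activity was read by luminescence 30 min after ONE-Glo addition; signal suppression marked inhibition of damage-induced ELG1 function.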
HT1080 IDH1KD tx = toxicity to HT-1080 IDH1 knockdown cells (counter line); HT-1080 IDH1 knockdown viability, ATP luminescence, 48 h; Potency, µM (top dose mostly 46.1 µM), without a hit: at the highest dose activity, negative = toxicity, usual class: cytotoxic; hit rate 2% among 360,000;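 note: potency is the fitted concentration of half-maximal effect; 0% = DMSO wells and -100% = cell-free medium wells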
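In this qHTS, HT-1080 cells depleted of IDH1 are exposed for 48 h at 37 °C to compound titrations. Toxicity is scored from CellTiter-Glo luminescence, with DMSO as full viability and medium alone as none.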
IL1B secr inh = inhibitors of inflammasome signaling (IL-1 beta secretion); THP-1 LPS/ATP IL-1B secretion, AlphaLISA, 16 h; active compounds read low; activity change, % at 57.5 µM; hit rate 4.7% among 360,000; in the data active = activity change below about -50%; inconclusive = mostly about -30% to -49%
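THP-1 cells pretreated 1 hr with compounds (up to 57.5 uM final), then stimulated with LPS (250 ng/mL final) plus ATP (1.25 mM final); secreted IL-1B measured by AlphaLISA after 16 hr, decreased signal indicating inhibition.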
ELG1 FLuc counter = luciferase inhibition in cell-free luciferin readout for ELG1 hits. Potency, µM (series often up to 46.1 µM), inactives show top-dose activity change, negative = inhibition, usual class: inhibitors. shares compounds with ELG1 repair inh. AID 624247. hit rate 3% among 350. cell-free firefly luciferase luminescence counter-screen, ViewLux; note: potency is the fitted concentration of half-maximal effect
ELG1 Luc conf = human ELG1 repair inhibition, luciferase-tagged ELG1 confirmation | hit rate 68% among 670 | AID 624248 | Potency, µM (series often up to 46.1 µM), without a hit: top-dose activity change, negative = inhibition, hits mostly inhibitors | HEK293T ELG1-luciferase levels, luminescence; cells co-treated with 5-fluorouridine | shares compounds with ELG1 repair inh; note: potency is the fitted concentration of half-maximal effect; nearly all actives have a fitted effect of over 55% in size
Target sequence (Q96QE3 whole entry, looked up): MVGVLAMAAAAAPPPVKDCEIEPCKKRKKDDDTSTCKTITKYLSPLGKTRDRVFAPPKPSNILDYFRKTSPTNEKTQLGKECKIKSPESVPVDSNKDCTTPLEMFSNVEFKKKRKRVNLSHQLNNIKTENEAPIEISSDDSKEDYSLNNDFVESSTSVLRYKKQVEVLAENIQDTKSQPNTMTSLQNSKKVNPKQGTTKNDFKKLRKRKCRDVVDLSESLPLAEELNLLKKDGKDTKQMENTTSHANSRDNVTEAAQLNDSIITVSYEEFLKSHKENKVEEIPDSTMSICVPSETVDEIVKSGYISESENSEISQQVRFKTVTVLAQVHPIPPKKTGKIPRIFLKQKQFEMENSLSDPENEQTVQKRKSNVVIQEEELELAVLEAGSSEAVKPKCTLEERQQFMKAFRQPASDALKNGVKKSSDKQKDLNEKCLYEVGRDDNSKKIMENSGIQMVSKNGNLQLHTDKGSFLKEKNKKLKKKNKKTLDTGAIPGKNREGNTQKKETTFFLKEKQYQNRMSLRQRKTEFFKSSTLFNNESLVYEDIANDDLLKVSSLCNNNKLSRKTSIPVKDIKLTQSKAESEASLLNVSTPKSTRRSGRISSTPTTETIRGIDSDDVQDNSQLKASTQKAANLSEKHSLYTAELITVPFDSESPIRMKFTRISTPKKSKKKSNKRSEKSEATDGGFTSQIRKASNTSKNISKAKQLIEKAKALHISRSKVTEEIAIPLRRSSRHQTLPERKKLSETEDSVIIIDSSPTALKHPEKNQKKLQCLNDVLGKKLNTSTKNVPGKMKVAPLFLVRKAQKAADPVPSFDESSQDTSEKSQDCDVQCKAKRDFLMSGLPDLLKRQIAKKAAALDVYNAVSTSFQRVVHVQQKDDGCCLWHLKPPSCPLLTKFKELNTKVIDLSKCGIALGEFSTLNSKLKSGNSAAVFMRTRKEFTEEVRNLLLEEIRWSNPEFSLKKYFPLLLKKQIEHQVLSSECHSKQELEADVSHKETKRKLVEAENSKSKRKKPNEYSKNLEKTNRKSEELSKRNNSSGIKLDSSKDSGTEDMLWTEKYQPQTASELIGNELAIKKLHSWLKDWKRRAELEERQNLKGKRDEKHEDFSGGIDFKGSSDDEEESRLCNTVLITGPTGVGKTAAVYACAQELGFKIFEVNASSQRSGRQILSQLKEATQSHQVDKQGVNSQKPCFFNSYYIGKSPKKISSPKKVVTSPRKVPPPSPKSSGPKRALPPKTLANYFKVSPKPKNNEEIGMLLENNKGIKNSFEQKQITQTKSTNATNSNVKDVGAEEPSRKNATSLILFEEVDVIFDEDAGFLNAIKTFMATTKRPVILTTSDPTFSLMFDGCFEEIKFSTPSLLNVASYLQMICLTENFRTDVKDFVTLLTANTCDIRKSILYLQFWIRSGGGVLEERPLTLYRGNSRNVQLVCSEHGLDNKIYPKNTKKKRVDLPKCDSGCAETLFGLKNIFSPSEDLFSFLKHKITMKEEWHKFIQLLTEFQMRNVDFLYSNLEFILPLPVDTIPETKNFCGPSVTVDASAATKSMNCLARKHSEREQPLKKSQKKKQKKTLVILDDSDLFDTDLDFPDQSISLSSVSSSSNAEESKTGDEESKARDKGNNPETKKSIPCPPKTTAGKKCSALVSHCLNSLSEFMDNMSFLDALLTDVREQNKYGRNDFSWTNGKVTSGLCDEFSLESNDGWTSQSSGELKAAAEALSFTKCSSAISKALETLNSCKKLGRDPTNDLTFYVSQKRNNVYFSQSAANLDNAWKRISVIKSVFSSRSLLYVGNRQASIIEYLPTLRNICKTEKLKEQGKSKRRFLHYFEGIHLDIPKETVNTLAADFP
ELG1-Luc MMS = MMS-stimulated human ELG1 repair inhibition, confirmed. shares compounds with ELG1 repair inh. HEK293T luciferase-tagged ELG1 level, MMS stimulated. Potency, µM (titrated, usually from 46.1 µM), inactives show top-dose activity change, negative = inhibition, actives largely listed as inhibitors. hit rate 53% among 670. AID 624249; note: potency is the fitted concentration of half-maximal effect; nearly all actives have a fitted effect of over 60% in size
ELG1 5-FU = confirmation of ELG1 repair inhibitors: viability with 5FU | shares compounds with ELG1 repair inh | cell viability with 5-FU, ELG1-dependent repair | Potency, µM (titrated, usually from 46.1 µM), for the others: at the highest dose activity change, negative = viability loss, actives largely listed as cytotoxic | 670 tested, under 10 active;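 note: ELG1-luc HEK293T cells cotreated with 5-fluorouridine at 10 µM final; potency is the fitted concentration of half-maximal effect; viability measured 16 h after compound addition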
ELG1 MMS cell = confirmation of ELG1 repair inhibitors: viability with MMS; shares compounds with ELG1 repair inh; Cell viability with MMS, ELG1-dependent DNA repair; Potency, µM (series often up to 46.1 µM), for the others: at the top dose activity change, negative = viability loss, hits mostly cytotoxic; hit rate 33% among 670; AID 624251;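 note: ELG1-luc HEK293T cells co-treated with 10 µM MMS; potency is the fitted concentration of half-maximal effect; viability read 16 h after compound addition; nearly all actives have a fitted effect of over 60% in size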
Cell viab unstim = counter-screen for ELG1 repair inhibitors: unstimulated cell viability. hit rate 8% among 900. AID 624252. shares compounds with ELG1 repair inh. Potency, µM (titrated, usually from 45.9 µM), for the others: at the highest dose activity change, negative = loss of viability, hits mostly cytotoxic. cell viability counter-screen, unstimulated, luminescence;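 note: potency is the fitted concentration of half-maximal effect; compound exposure lasted 16 hours before reading; nearly all actives have a fitted effect of over 55% in size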
FLuc biochem = counter-screen for ELG1 repair inhibitors: firefly luciferase inhibition; Potency, µM (top dose mostly 57.5 µM), for inactives: at the top dose activity, negative = inhibition, hits mostly inhibitors; purified firefly luciferase, luminescence counter-screen; hit rate 10% among 350; shares compounds with ELG1 repair inh; note: potency is the fitted concentration of half-maximal effect
Starred values were filed as active, the others as inactive; ? = inconclusive; / = no result given; [ ] = dose if it differs, or a comment. Sampled rows, rich in hits. Any-hit rate of the full collection: about 19%. Unless noted, calls come from the whole dose curve; as a rule, active = well fitted curve in the direction sought with a large enough effect; inconclusive = small, poorly fitted or top-dose-only effect, or another doubt; inactive = no such curve, though single readings can be large; an effect the other way counts as inactive or inconclusive. Unless noted, % is set by controls: 0 for no effect and ±100 for the full control effect.

SMILES	HT1080NT lethal	TDP1 cell CPT	DT40 TDP1 no CPT	ELG1 repair inh	HT1080 IDH1KD tx	IL1B secr inh	ELG1 FLuc counter	ELG1 Luc conf	ELG1-Luc MMS	ELG1 5-FU	ELG1 MMS cell	Cell viab unstim	FLuc biochem
Cc1cccc(-c2nc(C#N)c(N3CCC(C)CC3)o2)c1	9.5%	-4.9%	0.8%	-3.0%	9.3%	25.9	/	/	/	/	/	/	/
O=C(Nc1ccc(N2CCN(C(=O)c3ccco3)CC2)cc1)c1ccc([N+](=O)[O-])cc1Cl	-26.3%	?	20.6µM*	4.61µM*	-18.0%	-4.5	/	6.28µM*	7.05µM*	?	?	?	/
CN(C)c1cccc(C(=O)NNC(=O)CN2C(=O)C3CC=CCC3C2=O)c1 (stereo not given)	16.9%	11.5%	-7.8%	?	6.9%	-16.7	/	/	/	/	/	-14.3%	/
Fc1ccccc1-c1csc(=Nc2cccnc2)n1CCCn1ccnc1	-1.5%	25.9µM*	16.4µM*	10.3µM*	-8.4%	?	16.0%	12.6µM*	19.9µM*	1.1%	22.3µM*	?	?
COc1ccccc1-c1cncc(NC(C)=O)n1	26.0%	-3.1%	2.2%	/	3.6%	23.8	/	/	/	/	/	/	/
COCCn1c(=N)c(C(=O)NCCc2ccc(OC)cc2)cc2c(=O)n3cccc(C)c3nc21	-14.3%	23.1µM*	29.1µM*	?	-0.9%	-5.0	/	4.99µM*	?	?	2.7%	?	/
COc1ccc2sc3c(=O)[nH]c4ccccc4c3c2c1	-22.1%	5.8µM*	1.64µM*	0.82µM*	-15.0%	12.3	-6.5%	1.99µM*	1.58µM*	7.9%	9.5%	3.9%	1.3%
COc1ccc(-c2nnc(SCC(=O)c3ccc[nH]3)o2)cc1	-2.0%	-17.9%	-21.9%	?	11.8%	20.1	/	/	/	/	/	/	/
CC(NC(=O)CN(C)Cc1nc2ccccc2c(=O)[nH]1)c1ccccc1 (stereo not given)	5.7%	-5.4%	3.2%	23.7%	8.0%	20.6	/	/	/	/	/	/	/
CC(=O)Nc1ccc2nc(SCC(=O)Nc3ccc(N4CCOCC4)c(Cl)c3)sc2c1	-0.3%	?	?	?	-13.5%	0.0	/	/	/	/	/	/	/
COc1cccc([C@@H]2Oc3ccc(OC)cc3C(=O)[C@H]2OC(=O)NS(=O)(=O)c2ccc(C)cc2)c1	/	/	/	/	/	/	/	/	/	/	/	-2.3%	/
CC1(C)Cc2c(c(N3CCOCC3)nc3snc(Br)c23)CO1	?	?	?	16.4µM*	-23.3%	0.4	3.0%	12.6µM*	?	?	-1.5%	-1.7%	3.7%
CCOC(=O)c1[nH]c2cc(OC)c(OC)cc2c1NC(=O)CN1CCN(c2ccc(OC)cc2)C(C)C1 (stereo not given)	/	/	/	1.3µM*	/	/	?	3.24µM*	36.3µM*	?	?	40.7µM*	-3.9%[115 µM]
COc1ccc(CCNc2nc(-c3cccnc3)nc3ccccc23)cc1OC	?	13µM*	9.2µM*	2.59µM*	10.3µM*	?	14.2%	3.15µM*	12.6µM*	?	?	?	?
Cc1nc(C(F)(F)F)ccc1C(=O)N1CCC1(C)C(=O)NCc1cccs1 (stereo not given)	4.4%	-8.8%	-8.4%	/	27.3%	-18.3	/	/	/	/	/	/	/
Cc1ccc(-c2c[n+](Cc3ccc(Cl)cc3)c3n2CCC3)cc1	?	4.11µM*	3.66µM*	2.59µM*	?	-84.7*	-13.7%	?	7.92µM*	-4.0%	7.92µM*	3.97µM*	-9.6%
COc1cc(C(=O)Nc2sc(C)c(C)c2C(=O)O)cc(OC)c1OC	0.1%	5.1%	?	9.6%	-2.6%	-10.9	/	/	/	/	/	/	/
Fc1ccccc1-c1csc(=Nc2cccnc2)n1CC1CCCO1 (stereo not given)	-20.9%	?	?	?	-23.4%	-66.5*	-12.3%	?	22.3µM*	8.9%	15.8µM*	?	-15.4%
COc1cccc(-n2c(SC)nnc2C2CCN(Cc3nc4ccccc4s3)CC2)c1	/	2.5%[9.04 µM]	?	/	/	/	/	/	/	/	/	/	/
Cc1nn(-c2ccc(C(=O)N3CCN(S(=O)(=O)c4ccccc4C(F)(F)F)CC3)cc2)c(C)c1Cl	-0.6%	?	?	3.26µM*	-8.3%	-12.8	/	7.05µM*	?	?	?	?	/
COC(=O)c1[nH]c2ccc(C)cc2c1NC(=O)C(C)N1CCN(C2CCCCC2)CC1 (stereo not given)	?	-8.7%	?	-15.4%	-4.8%	13.1	-5.8%	1.12µM*	?	8.0%	7.7%	?	5.1%
CC(C)(C)c1ccc(C(=O)NNc2ncccc2-n2cccc2)cc1	-5.4%	13µM*	13µM*	3.26µM*	-0.6%	-4.7	/	5.6%	29.7%	-6.3%	-1.8%	-2.4%	/
C=CCNC(=O)C1CC1(c1cccc(C)c1)c1cccc(C)c1 (stereo not given)	?	2.0%	-23.9%	/	?	/	/	/	/	/	/	/	/
